According to PubChem BioAssay (EPA / NIEHS):
Active and inactive are the calls of the source. Rule for the calls: active = hit-call score of the fitted dose curve at least 0.9, where 1 is the maximum; inactive = score below 0.9.

Experiment: APR_HepG2_P-H2AX_24hr: Apredica 24-hour HepG2 Assay for H2AX Phosphorylation (AID 2282920)
Details: high-content imaging, actives raise or lower the signal
Method: APR_HepG2_24hr is a cell-based, multiplexed-readout assay that uses HepG2, a human liver cell line, with measurements taken at 24 hours after chemical dosing in a 384-well plate.APR_HepG2_P-H2AX_24hr is one of 10 assay component(s) measured or calculated from the APR_HepG2_24hr assay. It is designed to make measurements of dna content, a form of viability reporter, as detected with fluorescence intensity signals by HCS Fluorescent Imaging technology.Data from the assay component APR_HepG2_P-H2AX_24hr was analyzed into 1 assay endpoint. This assay endpoint, APR_HepG2_P-H2AX_24hr, was analyzed with bidirectional fitting relative to DMSO as the negative control and baseline of activity. Using a type of viability reporter, measures of protein for gain or loss-of-signal activity can be used to understand the signaling at the pathway-level as they relate to the gene . Furthermore, this assay endpoint can be referred to as a primary readout, because this assay has produced multiple assay endpoints where this one serves a signaling function. To generalize the intended target to other relatable targets, this assay endpoint is annotated to the dna binding intended target family, where the subfamily is cellular response to DNA damage stimulus.
Cells were treated with dimethyl sulfoxide (DMSO) as a solvent control at a final concentration of 0.5% v/v or with compounds in DMSO with a resulting final DMSO concentration of 0.5% v/v. Compound treatment was done at concentrations of 0.39, 0.78, 1.56, 3.12, 6.24, 12.5, 25, 50, 100, and 200 uM in duplicate on each plate. Cells were treated with compounds for 1, 24, or 72 hr. Carbonyl […] m-chloro-phenylhydrazone (CCCP) and taxol were used as positive controls for mitochondrial function and cytoskeletal stability, respectively; DMSO served as the negative control for this experiment. Cells were fixed by the direct addition of 50 uL formaldehyde in Hank's Balanced Salt Solution (HBSS) to a final concentration of 3.7%. After incubation in the fixation medium for 30 min at room temperature (293-298 K), cells were rinsed twice with HBSS and treated with cell permeabilization buffer (16 uL of 0.5% Triton X-100) for 10 min at room temperature (293-298 K) before labeling. For mitochondrial membrane potential and mitochondrial measurements, pre-fixed cells were incubated with 50 uL of MitoTracker Red CMXRos (Invitrogen) at a concentration of 250 nM for 30 min before fixation. In the remaining cases, post-fixed cells were labeled by incubation with a multiplexed mixture of primary antibodies in HBSS for 60 min at room temperature (293-298 K) to detect immunoreactivity of c-Jun (1:500), phospho-histone H3 (1:100), phospho-histone H2A.x (1:200), p53 (1:400), alpha-tubulin (1:200) and Hoechst 33342 (2 ug/mL). Cells were labeled for multiplexed imaging on two separate plates: a) Hoechst 33342, MitoTracker Red, phospho-histone H3, and alpha-tubulin, and b) Hoechst 33342, phospho-histone H2A.x, and c-Jun. A final rinse with HBSS (50 uL) was performed before analysis. The primary and secondary antibodies for the proteins were phospho-histone H3 (rabbit anti-phospho-histone H3 and FITC-donkey anti-rabbit IgG), phospho-histone H2A.x (mouse anti-phospho-histone H2A.x and FITC-donkey anti-mouse IgG), c-Jun (rabbit anti-phospho-c-Jun and Cy3-donkey anti-rabbit IgG), p53 (sheep anti-p53 and Cy5-donkey anti-sheep IgG), alpha-tubulin (mouse anti-alpha-tubulin and Cy5-donkey anti-mouse IgG). These antibodies are available as the CellCiphr HepG2 assay kit (Millipore).Digital images of each well were captured using a Cellomics ArrayScan VTI (Thermo Scientific Cellomics) (0.8 NA objective, 0.63x optical coupler, and XF-93 filter set) at 20x magnification. The images were acquired using the autofocus feature of the ArrayScan instrument, which entails the following steps. First, the camera focuses on channel 1 (Hoechst 33342), where nuclei are identified. Second, a Z offset of 1 um is used for capturing mitochondria (MitoTracker Red). […]

SMILES	outcome	AC50
CCCCCCCCCCCCc1cccc(S(=O)(=O)O)c1	inactive	–
CN(C)C(=S)S	–	12 µM (active)
Clc1cccc(Cl)c1	inactive	–
CC(C)O.CC(C)O.OCCN(CCO)CCO.OCCN(CCO)CCO.[Ti]	inactive	–
Oc1cc(Cl)c(Cl)cc1Cl	–	38.9 µM (active)
OCCN(CCO)CCO	inactive	–
COc1ccccc1N	inactive	–
CC(C)(C)c1ccccc1O	inactive	–
Clc1cccc(Cl)c1Cl	inactive	–
O=C(O)C1(c2ccc3c(c2)OC[C@H](Cc2ccc(-c4ccccc4)cc2)[C@H]3O)CCCC1	–	108 µM (active)
Cc1cc(C)cc(C)c1	inactive	–
Oc1c(Cl)cc(Cl)cc1Cl	inactive	–
O=C(N[C@H]1CN2CCC1CC2)c1ccc2c(c1)OCCO2	inactive	–
N#Cc1cccnc1	inactive	–
